Several values for one entry are separate records, joined by “and”; a condition that tells them apart may be missing. Equal values may be shown once. In all, about 5,500 compounds went through this assay and about 2,000 (36%) were called active. About 18% were inconclusive and are not listed. No stated cut-off is given here; in the data, active means normalized growth mostly below about 0.91 (no sharp cut-off); inconclusive means no clear call, values can overlap the other calls; inactive means mostly above about 0.92. Some of the results follow.
Experiment: chemical genetic growth profiling, strain panel (AID 1159580);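 further: tested at 20 µM; growth read once vehicle control cultures reached saturation at 30 °C; 1 = growth at the plate median or of vehicle wells; lower values mean less growth of the strain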
Settings: S. cerevisiae deletion strains, growth OD

Measured: normalized growth

CC(=O)CC1CCCCN1 (configuration not stated)
inactive: locus YAL013W, strain DEP1, active compounds read low 1.01 | locus YAL021C, strain ccr4, active compounds read low 1.02 | locus YAL026C, strain drs2, active compounds read low 1.01 | locus YAL030W, strain snc1, active compounds read low 1.02 | locus YBL061C, strain skt5, active compounds read low 1.02 | locus YBR009C, strain hhf1, active compounds read low 1.02 | locus YBR021W, strain FUR4, active compounds read low 0.985 | locus YBR023C, strain chs3, active compounds read low 1.03 | locus YBR171W, strain sec66, active compounds read low 1.02 | locus YBR229C, strain ROT2, active compounds read low 1.02 | locus YBR231C, strain swc5, active compounds read low 1.01 | locus YBR279W, strain paf1, active compounds read low 1.03 | locus YCL011C, strain gbp2, active compounds read low 1.02 | locus YCL016C, strain dcc1, active compounds read low 1.03 | locus YCL029C, strain bik1, active compounds read low 0.99 | locus YCL061C, strain MRC1, active compounds read low 1.01 | locus YCL069W, strain vba3, active compounds read low 1 | locus YCR088W, strain abp1, active compounds read low 1.02 | locus YDL005C, strain med2, active compounds read low 1.02 | locus YDL035C, strain GPR1, active compounds read low 1.02 | locus YDL040C, strain nat1, active compounds read low 1.02 | locus YDL074C, strain BRE1, active compounds read low 1.03 | locus YDL101C, strain DUN1, active compounds read low 1.02 | locus YDL134C, strain PPH21, active compounds read low 1.01 | locus YDL185W, strain tfp1, active compounds read low 1 | locus YDL192W, strain arf1, active compounds read low 0.992 | locus YDR001C, strain nth1, active compounds read low 1.01 | locus YDR069C, strain doa4, active compounds read low 1.01 | locus YDR101C, strain arx1, active compounds read low 0.982 | locus YDR137W, strain rgp1, active compounds read low 1.04 | locus YDR150W, strain NUM1, active compounds read low 1.02 | locus YDR159W, strain sac3, active compounds read low 1.01 | locus YDR162C, strain NBP2, active compounds read low 1.03 | locus YDR195W, strain ref2 0.982 | locus YDR297W, strain sur2, active compounds read low 1.01 | locus YDR318W, strain mcm21, active compounds read low 0.993 | locus YDR334W, strain swr1, active compounds read low 1 | locus YDR335W, strain msn5, active compounds read low 1.01 | locus YDR388W, active compounds read low 0.992 | locus YDR392W, strain spt3, active compounds read low 0.981 | locus YDR502C, strain sam2, active compounds read low 1 | locus YEL003W, strain gim4, active compounds read low 1.01 | locus YEL037C, strain rad23, active compounds read low 1.02 | locus YEL061C, strain CIN8 (second series), active compounds read low 1.02 | locus YEL061C, strain CIN8, active compounds read low 1.02 | locus YER015W, strain faa2, active compounds read low 1.02 | locus YER016W, strain bim1, active compounds read low 1.02 | locus YER110C, active compounds read low 0.988 | locus YER111C, strain swi4, active compounds read low 1.02 | locus YER155C, strain BEM2 (second series), active compounds read low 1.01 | locus YER155C, strain BEM2, active compounds read low 1.01 | locus YER167W, strain BCK2, active compounds read low 1.01 | locus YFR010W, strain ubp6, active compounds read low 1.01 | locus YGL078C, strain dbp3, active compounds read low 0.991 | locus YGL086W, strain mad1, active compounds read low 0.991 | locus YGL167C, strain pmr1, active compounds read low 1.02 | locus YGL173C, strain kem1, active compounds read low 1.01 | locus YGL227W, strain vid30, active compounds read low 1.02 | locus YGL240W, strain doc1, active compounds read low 1.01 | locus YGL248W, strain PDE1, active compounds read low 1.02 | locus YGL253W, strain hxk2, active compounds read low 1.02 | locus YGR078C, strain PAC10, active compounds read low 1.02 | locus YGR135W, strain pre9, active compounds read low 1 | locus YGR229C, strain SMI1, active compounds read low 1.03 | locus YGR252W, strain gcn5, active compounds read low 0.915 | locus YHR013C, strain ard1, active compounds read low 1.02 | locus YHR027C, strain rpn1, active compounds read low 1.01 | locus YHR030C, strain SLT2, active compounds read low 1.01 and 0.991 | locus YHR079C, strain IRE1 (second series), active compounds read low 0.994 | locus YHR079C, strain IRE1, active compounds read low 1 | locus YHR094C, strain hxt1, active compounds read low 0.991 | locus YHR129C, strain ARP1, active compounds read low 0.974 | locus YHR142W, strain chs7, active compounds read low 1.02 | locus YHR200W, strain rpn10, active compounds read low 0.982 | locus YIL066C, strain RNR3, active compounds read low 1.02 | locus YIL073C, strain SPO22, active compounds read low 1.01 | locus YIL125W, strain kgd1, active compounds read low 0.99 | locus YIR030C, strain dcg1, active compounds read low 0.993 | locus YJL092W, strain hpr5, active compounds read low 1.01 | locus YJL095W, strain BCK1 (second series), active compounds read low 1.02 | locus YJL095W, strain BCK1, active compounds read low 1.01 and 0.998 | locus YJL115W, strain asf1, active compounds read low 1.02 | locus YJL129C, strain trk1, active compounds read low 1.04 | locus YJL134W, strain LCB3, active compounds read low 1.01 | locus YJL154C, strain vps35, active compounds read low 1.02 | locus YJL164C, strain tpk1, active compounds read low 1.03 | locus YJL166W, strain qcr8, active compounds read low 1.03 | locus YJL168C, strain set2, active compounds read low 0.991 | locus YJL187C, strain SWE1 (second series), active compounds read low 1.02 | locus YJL187C, strain SWE1, active compounds read low 1.01 | locus YJR043C, strain POL32, active compounds read low 0.992 | locus YJR066W, strain TOR1, active compounds read low 0.975

Source: PubChem BioAssay AID1159580 (chemical genetic matrix, 2015)
